The source of these data is PubChem BioAssay (Tox21).

A short description of experiment [1]: qHTS assay to identify small molecule antagonists of the estrogen related receptor (ERR) signaling pathway from Tox21 library - cell viability counter screen (AID 1224834). Further: nearly all actives have a fitted effect of over 30% in size. Further: potency means the concentration at half of the fitted maximal effect. Put shortly:
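CellTiter-Fluor fluorescence, read after 30 min at 37 C, measures viability of ERR cells. Cells plated at 2,000/well and incubated 6 h before pin-tool compound addition, then exposed 17.5 hours at 37 C.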
Background: In qHTS, concentration-response curves come from the screen itself.

Experiment [2] in a line: qHTS assay to identify small molecule agonists of the constitutive androstane receptor (CAR) signaling pathway - cell viability counter screen (AID 1224836). Further: nearly all actives have a fitted effect of over 45% in size. Further: potency means the concentration at half of the fitted maximal effect. Put shortly: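 Counter screen multiplexed with the CAR reporter readout: HepG2 cells co-transfected with hCAR and the CYP2B6-2.2kb construct receive a 15-concentration compound series and 0.75 uM PK11195 (final), then CellTiter-Fluor fluorescence is read after 23 h.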

Experiment [3] can be described thus: qHTS assay to identify small molecule antagonists of the constitutive androstane receptor (CAR) signaling pathway - cell viability counter screen (AID 1224837). Further: nearly all actives have a fitted effect of over 45% in size. Further: potency means the concentration at half of the fitted maximal effect. In a few lines: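 Cytotoxicity counter-screen: CellTiter-Fluor fluorescence after 23 h compound exposure (15-point qHTS) in double-stable HepG2-CYP2B6-hCAR cells, with 50 nM CITCO added.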
For experiment [4], the target named is Nuclear receptor subfamily 1 group I member 3 (Homo sapiens) (UniProt Q14994). Description: qHTS assay to identify small molecule antagonists of the constitutive androstane receptor (CAR) signaling pathway (AID 1224838).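 Further: HepG2 cells stably expressing hCAR with CYP2B6 luciferase reporter stimulated by CITCO; nearly all actives have a fitted effect of over 40% in size.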 Further: potency means the concentration at half of the fitted maximal effect. Put shortly:
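Antagonism measured as luciferase signal (ONE-Glo, 30 min, room temperature) in CAR-stimulated cells: HepG2-CYP2B6-hCAR double-stable line exposed 24 hr at 37 C to compound in a 15-point series plus 50 nM CITCO.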

Experiment [5] shares this target. Description: qHTS assay to identify small molecule agonists of the constitutive androstane receptor (CAR) signaling pathway (AID 1224839). Further: nearly all actives have a fitted effect of over 15% in size. Further: potency means the concentration at half of the fitted maximal effect. Put shortly:
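A 15-concentration quantitative screen uses HepG2 cells co-transfected stably with human CAR and CYP2B6-2.2kb reporter. Treatment lasts 24 h with 0.75 uM PK11195 final present; ONE-Glo luminescence is the signal.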

The nature of experiment [6]: qHTS assay to identify small molecule antagonists of the estrogen related receptor signaling pathway with the pleiotropic PPARgamma coactivator (PGC) from Tox21 10K library - cell viability counter screen (AID 1224840; active means well fitted cell-killing curve with a large enough effect in the repeat runs, not every such curve was filed as active; further: nearly all actives have a fitted effect of over 40% in size; further: potency means the concentration at half of the fitted maximal effect). In a few lines:
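Counter-screen for cytotoxicity: after 17.5 h compound exposure at 37 C, CellTiter-Fluor reagent added to PGC/ERR cells for 30 min and fluorescence read. Cells were seeded at 2,000 per well 6 h before dosing.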

Experiment [7] is described as follows: qHTS assay to identify small molecule antagonists of the estrogen related receptor signaling pathway with the pleiotropic PPARgamma coactivator (PGC) from Tox21 10K library (AID 1224841; call rule not given here; further: actives are mostly falling curves and most rising ones were filed inactive; nearly all actives have a fitted effect of over 50% in size; further: potency means the concentration at half of the fitted maximal effect). Put shortly: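 Luminescence (One-Glo, 30 min at room temperature) after 18 h compound treatment at 37 C of PGC/ERR reporter cells plated at 2,000 cells/well and settled 6 h beforehand.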

Experiment [8] can be described thus: qHTS assay to identify small molecule agonists of the estrogen related receptor signaling pathway with the pleiotropic PPARgamma coactivator (PGC) from Tox21 10K library (AID 1224842). Further: nearly all actives have a fitted effect of over 15% in size. Further: potency means the concentration at half of the fitted maximal effect. Put shortly:
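Luminescence from One-Glo (30 min, room temperature) measured after PGC/ERR cells had 18 h at 37 C with pinned compound (23 nL in DMSO). Cells had been seeded at 2,000 per well and pre-incubated 6 h.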

Experiment [9] has as its target Thyrotropin receptor (Homo sapiens) (UniProt P16473). In words: qHTS assay to identify small molecule agonists of the thyroid stimulating hormone receptor (TSHR) signaling pathway (AID 1224843; calls by dose curve; further: nearly all actives have a fitted effect of over 45% in size; further: potency means the concentration at half of the fitted maximal effect). In a few lines: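 Agonist activity read as cAMP rise via d2/cryptate HTRF competition, 1 h room-temperature detection, in HEK293 cells expressing TSHR. Fifteen-point titrations, each run in triplicate, with a 30 min room-temperature incubation beforehand.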

The target in experiment [10] is Luciferin 4-monooxygenase (Photinus pyralis) (UniProt P08659). In words: qHTS assay to identify small molecule inhibitors of firefly luciferase (AID 1224835). Further: series mostly up to about 120 µM; nearly all actives have a fitted effect of over 25% in size. Put shortly: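 Inhibition of purified Photinus luciferase is measured by luminescence. Substrate levels (D-luciferin, ATP) sit at their KM values. Each compound is tested in a concentration series.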
Luciferin 4-monooxygenase (Photinus pyralis), sequence (P08659 whole entry, looked up): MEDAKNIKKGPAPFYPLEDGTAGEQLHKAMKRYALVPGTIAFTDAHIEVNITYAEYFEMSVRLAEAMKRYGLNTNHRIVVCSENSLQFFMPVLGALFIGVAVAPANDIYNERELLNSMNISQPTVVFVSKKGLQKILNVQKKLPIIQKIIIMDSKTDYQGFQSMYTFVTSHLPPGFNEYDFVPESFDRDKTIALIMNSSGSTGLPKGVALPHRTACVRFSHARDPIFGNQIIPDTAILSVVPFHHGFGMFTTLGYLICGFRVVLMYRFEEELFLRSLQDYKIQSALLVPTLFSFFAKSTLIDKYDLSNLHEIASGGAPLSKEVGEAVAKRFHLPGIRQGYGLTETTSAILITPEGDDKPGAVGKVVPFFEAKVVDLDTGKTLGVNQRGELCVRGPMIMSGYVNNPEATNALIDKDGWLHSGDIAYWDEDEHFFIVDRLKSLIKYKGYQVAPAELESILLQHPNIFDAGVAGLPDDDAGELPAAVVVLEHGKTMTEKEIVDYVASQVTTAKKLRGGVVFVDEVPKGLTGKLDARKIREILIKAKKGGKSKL

Several values for one entry are separate records, joined by “and”; a condition that tells them apart may be missing. Equal entries are not always repeated. Results filed as inconclusive are left out. Some compounds were tested as several samples or in several runs, with calls that do not always agree. Activity calls are given as the source filed them. Unless noted, the call rests on the fitted dose curve; in most records, active means well fitted curve in the direction sought with a large enough effect in the repeat runs; inconclusive means weak or mixed curves; inactive means no such curve, though single readings can be large; an effect the other way counts as inactive or inconclusive.

Nuclear receptor subfamily 1 group I member 3 (Homo sapiens), sequence (Q14994 whole entry, looked up): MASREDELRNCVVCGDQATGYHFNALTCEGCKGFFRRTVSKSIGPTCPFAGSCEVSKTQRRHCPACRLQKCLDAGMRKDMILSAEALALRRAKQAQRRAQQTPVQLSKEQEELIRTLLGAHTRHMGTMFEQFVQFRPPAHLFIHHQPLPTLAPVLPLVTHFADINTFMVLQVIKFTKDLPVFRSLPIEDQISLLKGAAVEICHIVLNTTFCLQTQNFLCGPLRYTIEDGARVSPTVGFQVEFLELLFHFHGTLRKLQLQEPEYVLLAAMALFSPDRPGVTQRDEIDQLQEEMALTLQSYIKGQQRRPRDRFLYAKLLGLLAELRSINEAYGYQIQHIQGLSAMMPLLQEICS
Thyrotropin receptor (Homo sapiens), sequence (P16473 whole entry, looked up): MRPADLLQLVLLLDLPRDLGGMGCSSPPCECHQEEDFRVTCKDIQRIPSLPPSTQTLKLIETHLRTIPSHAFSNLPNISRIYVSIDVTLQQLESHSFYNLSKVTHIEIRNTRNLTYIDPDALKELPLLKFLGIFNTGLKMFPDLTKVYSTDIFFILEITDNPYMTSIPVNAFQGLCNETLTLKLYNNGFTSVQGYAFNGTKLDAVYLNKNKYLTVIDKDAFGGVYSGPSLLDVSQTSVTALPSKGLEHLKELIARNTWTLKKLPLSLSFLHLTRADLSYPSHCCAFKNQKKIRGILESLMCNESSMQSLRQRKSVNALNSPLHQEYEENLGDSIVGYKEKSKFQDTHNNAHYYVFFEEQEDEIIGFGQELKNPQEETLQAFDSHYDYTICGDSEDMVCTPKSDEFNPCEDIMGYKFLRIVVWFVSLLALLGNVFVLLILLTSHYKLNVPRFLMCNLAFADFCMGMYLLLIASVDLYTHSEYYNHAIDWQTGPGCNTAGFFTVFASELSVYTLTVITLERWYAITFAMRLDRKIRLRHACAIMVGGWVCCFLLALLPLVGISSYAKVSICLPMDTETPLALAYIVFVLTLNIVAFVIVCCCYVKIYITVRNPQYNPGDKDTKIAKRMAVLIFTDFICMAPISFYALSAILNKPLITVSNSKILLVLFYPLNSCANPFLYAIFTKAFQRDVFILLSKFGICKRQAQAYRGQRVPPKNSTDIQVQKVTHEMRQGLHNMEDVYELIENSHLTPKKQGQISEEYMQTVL

Consider `C[CH2][Hg][S]c1ccccc1C(=O)O`, for which the Potency in experiment [1] was 6.86 µM (active) and 9.44 µM (active); in experiment [2] it was 19.3 µM (active) and 11.9 µM (active); in experiment [3] it was 12.2 µM (active) and 7.5 µM (active); in experiment [4] it was 12.2 µM (active) and 6.68 µM (active); in [6], 4.33 µM (active) and 11.9 µM (active); in [8], 1.22 µM (active) and 2.37 µM (active). For the same compound, the Potency entry in experiment [5], in experiment [7] and in experiment [9] was “inactive” throughout.
Consider `CC(C)OC(=O)Cc1ccccc1`, for which the Potency entry in experiment [1], in experiment [10], in experiment [2], in experiment [3], in experiment [6] and in [9] was “inactive” each time.
In the case of `CCSCc1ccccc1OC(=O)NC`, the Potency entry in [1], in [2], in experiment [3], in experiment [4] and in experiment [6] was “inactive” in each case. For the same compound, the Potency in [5] was 27.3 µM (active).
Turning to `CN(C)c1ccc(N=O)cc1`, the Potency in experiment [1] is 27.4 µM (active) and 48.6 µM (active); in experiment [2], 27.4 µM (active) and 43.3 µM (active); in [3], 30.7 µM (active) and 27.3 µM (active); in experiment [4], 43.4 µM (active) and 43.3 µM (active); in [5], 4.87 µM (active); in experiment [6] it was 19.4 µM (active) and 30.6 µM (active). In addition, in experiment [8], the Potency is 9.72 µM (active) and 8.63 µM (active). In addition, the Potency result in experiment [7] is “inactive”.
Turning to `CCC(=O)O[C@@H]1C=C2CCC3C(CCC4(C)C3CC[C@@H]4OC(=O)CC)C2CC1` (some centres not stated), the Potency result in experiment [1], in experiment [10], in experiment [2], in experiment [3], in experiment [6] and in [9] was “inactive” in each case.
Regarding `C=CC(C)(CCC=C(C)C)OC(=O)c1ccccc1N` (configuration not stated), the Potency result in [1], in experiment [2], in [3], in experiment [4], in experiment [5] and in experiment [6] was “inactive” throughout. The Potency result in experiment [9] is “inactive”.
For the compound `CCC[N+](CCC)(CCC)CCC`, the Potency entry in [1], in [2], in [3], in experiment [4], in experiment [5] and in experiment [6] was “inactive” in each case. In addition, the Potency entry in [8] is “inactive”.
Regarding `Nc1ccc2c(c1)Cc1ccccc1-2`, the Potency result in experiment [1], in experiment [2], in experiment [3], in experiment [4], in experiment [6] and in [7] was “inactive” throughout. For the same compound, in experiment [5], the Potency is 48.3 µM (active).
As to `C[Si](Cn1cncn1)(c1ccc(F)cc1)c1ccc(F)cc1`, the Potency was 63.1 µM (active) and 48.6 µM (active) in [1]; 39.8 µM (active) and 48.6 µM (active) in experiment [7]. Besides, the Potency result in [10], in [3], in experiment [8] and in [9] was “inactive” throughout.
Turning to `CN1C[C@H](C(=O)N[C@]2(C)O[C@@]3(O)[C@@H]4CCCN4C(=O)[C@H](Cc4ccccc4)N3C2=O)C=C2c3cccc4[nH]cc(c34)C[C@H]21`, the Potency in experiment [1] is 24.4 µM (active) and 9.01 µM (active). In addition, the Potency result in experiment [2], in experiment [3], in experiment [4], in experiment [5] and in experiment [6] was “inactive” each time.
Consider `NCCc1cc(O)c(O)cc1O`, for which the Potency result in experiment [1], in experiment [2], in experiment [3], in experiment [4], in [5] and in experiment [6] was “inactive” in each case.
As for `C[N+]1(CCC(C(N)=O)(c2ccccc2)c2ccccc2)CCCCC1`, the Potency entry in experiment [1], in experiment [10], in experiment [2], in experiment [3], in experiment [6] and in experiment [9] was “inactive” throughout.
With `CCC1(CC)C(=O)NC(=O)NC1=O`, the Potency result in experiment [1], in experiment [2], in experiment [3], in experiment [4], in experiment [5] and in experiment [6] was “inactive” throughout.
As to `COc1ccc2c(c1OC)C(=O)O[C@H]2[C@@H]1c2cc3c(cc2CCN1C)OCO3`, in experiment [1], the Potency was 6.68 µM (active). Moreover, the Potency result in [10], in experiment [4], in experiment [5], in experiment [6] and in experiment [9] was “inactive” throughout.
Turning to `Clc1ccc(Cl)c(Cl)c1`, the Potency result in [1], in experiment [2], in [3], in experiment [4], in [5] and in experiment [6] was “inactive” in each case. Moreover, the Potency result in [7] and in [8] was “inactive” in each case. Further, in experiment [9], the Potency is 2.98 µM (active) and inactive.
On to `CC[N+]1(C)CCCC(OC(=O)C(O)(c2ccccc2)c2ccccc2)C1` (configuration not stated), for which the Potency result in [1], in [2], in [3], in [4], in experiment [5] and in experiment [6] was “inactive” throughout. Also, the Potency result in [8] and in experiment [9] was “inactive” throughout.
`O=C(NCNC(=O)NC1C(=O)NC(=O)N1CO)NC1C(=O)NC(=O)N1CO` (configuration not stated): the Potency result in experiment [1], in [10], in experiment [6], in [7], in experiment [8] and in [9] was “inactive” in each case.
Turning to `CCCCCBr`, the Potency result in experiment [1], in experiment [2], in [3], in experiment [4], in experiment [5] and in [6] was “inactive” throughout. Also, the Potency result in [9] was “inactive”.
